Screening data (PubChem BioAssay)
Shown are actives, neighbours in structure and some others; about 27% of the full set was active somewhere.
sEH activator = soluble epoxide hydrolase (human) activation | P34913 | purified human sEH enzymatic activity, activator screen | activation, % at 2 µM | 91,000 tested, 0.04% active | AID 717; in the data active means activation above about 37%
CYP2C9 inhib = human CYP2C9 inhibition | inhibition, % at 5 µM | 96,000 tested, 20% active | CYP2C9 Supersomes, luciferin-H conversion, luminescence | P11712;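 active means blocking of liver enzyme CYP2C9 beyond about 50% at 5 µM, limit read from the data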
Target sequence (P11712 whole entry, looked up): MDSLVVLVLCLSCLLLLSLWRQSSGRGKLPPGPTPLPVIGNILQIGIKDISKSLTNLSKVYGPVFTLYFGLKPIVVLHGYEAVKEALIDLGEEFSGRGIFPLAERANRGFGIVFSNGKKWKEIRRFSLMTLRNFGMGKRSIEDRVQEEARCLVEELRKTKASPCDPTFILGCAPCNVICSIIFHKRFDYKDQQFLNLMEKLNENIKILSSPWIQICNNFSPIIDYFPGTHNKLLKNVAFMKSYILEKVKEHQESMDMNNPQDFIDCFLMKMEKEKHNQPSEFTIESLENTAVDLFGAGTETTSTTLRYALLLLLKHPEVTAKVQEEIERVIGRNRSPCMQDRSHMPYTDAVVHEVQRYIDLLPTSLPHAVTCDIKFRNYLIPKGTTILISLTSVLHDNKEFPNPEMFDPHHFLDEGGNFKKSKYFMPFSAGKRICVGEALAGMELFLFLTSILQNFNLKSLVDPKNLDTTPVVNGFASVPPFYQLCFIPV
CYP2C19 inh = blocks human cytochrome P450 2C19. 96,000 tested, 21% active. AID 778. P33261. CYP2C19 Supersomes, luciferin-H EGE luminescence, 30 min. inhibition, % at 5 µM;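 active means CYP2C19 inhibition above a set limit at 5 µM in the primary screen, cut at about 50% in these data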;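 further: plate controls were negative control wells for no effect and 2.5 mM tranylcypromine positive control for full effect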
CYP2C9 act = CYP2C9 (human) activation | 96,000 tested, 1.4% active | activation factor at 5 µM | P11712 | recombinant CYP2C9, luciferin-H conversion, luminescence; active compounds read high; factor 1 = untreated enzyme, 0 = blocked;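 active means activation factor of 2 or more for CYP2C9 at a 5 µM dose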;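 further: 0 = sulfaphenazole-blocked wells and 1 = vehicle-only wells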
CYP2C19 act = increases human CYP2C19 enzyme activity; activation factor at 5 µM; recombinant CYP2C19, luciferin-H EGE luminescence; active compounds read high; 0 = fully inhibited enzyme, 1 = untreated enzyme; 96,000 tested, under 10 active; P33261;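 active means activation factor of at least 2 at 5 µM in the primary screen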;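 further: 0 = wells with 2.5 mM tranylcypromine and 1 = vehicle-only wells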
sEH inhibitor = blocks human soluble epoxide hydrolase activity; P34913; recombinant human sEH enzymatic activity assay; inhibition, % at 2 µM; 91,000 tested, 0.34% active; AID 707; in the data active means inhibition above about 80%
Active calls of the source: *; x = no result given.

SMILES | sEH activator | CYP2C9 inhib | CYP2C19 inh | CYP2C9 act | CYP2C19 act | sEH inhibitor
CC(C)OC(=O)CC(=O)CSc1nc2c(cc1C#N)CCCCC2 | 11.0 | 87.4* | 72.9* | 0.1 | 0.3 | -7.1
CN(C)c1ccc(-c2ccncc2)cc1 | x | 49.8 | 97.5* | 0.5 | 0 | x
COC(=O)c1ccc(N2C(=O)CC(N(C)Cc3ccccc3)C2=O)cc1 (configuration not stated) | x | -14.6 | 5.7 | 1.1 | 0.9 | x
O=C(CNC(=O)c1ccc(Oc2ccccc2)cc1)OC1CCCCC1=O (configuration not stated) | -4.5 | 11.8 | 10.7 | 0.9 | 0.9 | 2.9
CC(C)CNS(=O)(=O)c1ccc(CCC(=O)Nc2cc(Cl)ccc2Oc2ccccc2)cc1 | 8.8 | 73.1* | 45.2 | 0.3 | 0.5 | -7.3
C=CCN(CC=C)Cc1c(C)[nH]c2ccc(C(=O)OCC)cc2c1=O | 10.1 | 18.5 | 13.9 | 0.8 | 0.9 | -10.4
CCCCn1c(=O)c(-[n+]2ccccc2)c([O-])c2ccccc21 | 0.8 | -8.2 | -14.5 | 1.1 | 1.1 | -6.7
Cc1ccc(C(=O)O)cc1S(=O)(=O)N1CCOCC1 | 8.6 | -15.6 | 4.0 | 1.2 | 1 | -7.0
COc1cc(NC(=O)COc2ccc(-n3cnnn3)cc2)c(OC)cc1Cl | -2.6 | -19.5 | 14.0 | 1.2 | 0.9 | 0.2
CCOc1ccccc1NC(=O)CN(c1ccc(C)cc1)S(=O)(=O)c1c(C)noc1C | 12.2 | 95.8* | 99.1* | 0 | 0 | -12.8
O=C(c1cccc(F)c1)N1CCN=C1SCc1cccnc1 | 2.5 | 82.3* | 91.0* | 0.2 | 0.1 | -4.1
Cc1cc(C(=O)COC(=O)C2=COCCO2)c(C)n1-c1ccc2c(c1)OCO2 | 6.5 | 85.2* | 91.8* | 0.1 | 0.1 | -8.0
CCOC(=O)c1sc(NC(=O)CSc2nc(-c3ccco3)cc(C(F)(F)F)n2)c(C#N)c1C | 0.1 | 74.1* | 42.8 | 0.3 | 0.6 | -1.0
O=C(NCCCN1CCOCC1)c1ccco1 | 9.3 | -1.8 | -0.1 | 1 | 1 | -7.9
Cc1ccc(C(=O)CSc2nnc(-c3cccs3)n2C)o1 | x | 11.2 | 50.6* | 0.9 | 0.5 | x
CCCOC(=O)CN1C(=O)c2ccc(C(=O)OCCC)cc2C1=O | 4.7 | 31.9 | 32.0 | 0.7 | 0.7 | -5.1
COc1cccc(NC(=O)COC(=O)c2c3c(nc4ccccc24)CCC(C)C3)c1 (configuration not stated) | 10.4 | 56.1* | 45.0 | 0.4 | 0.6 | -8.4
COc1ccc(N2C(=O)C3C4C=CC(C5CC45)C3C2=O)c([N+](=O)[O-])c1 (configuration not stated) | 0.8 | -102.2 | 37.5 | 2* | 0.6 | 1.5
Cc1cccc(NC(=O)CCN2C(=O)C3C4C=CC(C4)C3C2=O)c1 (configuration not stated) | -7.0 | 26.3 | 85.4* | 0.7 | 0.1 | 8.8
Cc1csc(NC(=O)CCSCCc2ccccn2)n1 | -14.9 | 41.3 | 61.0* | 0.6 | 0.4 | 12.6
O=C(CSc1cn(CCNC(=O)c2cccs2)c2ccccc12)NC1CCCC1 | -8.9 | 82.4* | 68.6* | 0.2 | 0.3 | 6.5
Cc1sc2nc(C(C)C)nc(SCC(=O)NCc3ccco3)c2c1C | -2.9 | 82.2* | 77.6* | 0.2 | 0.2 | 4.9
Cn1c(=O)oc2cc(S(=O)(=O)Nc3cccc(C(=O)O)c3)ccc21 | 8.2 | -31.8 | -21.2 | 1.3 | 1.2 | -5.1
COc1ccc(CCNC(=O)Cn2nnc(-c3cccc(OC)c3OC)n2)cc1OC | -2.5 | 21.7 | 43.3 | 0.8 | 0.6 | 2.8
CCCCNS(=O)(=O)c1ccc(NC(=O)c2c(-c3ccccc3Cl)noc2C)cc1 | -4.5 | 100.3* | 82.6* | 0 | 0.2 | 2.2
SMILES | sEH activator | CYP2C9 inhib | CYP2C19 inh | CYP2C9 act | CYP2C19 act | sEH inhibitor
COc1ccc(OC)c(S(=O)(=O)NC2CCCCC2)c1 | -9.7 | 20.0 | 30.5 | 0.8 | 0.7 | 8.5
Nc1nnc(Cc2c[nH]c3ccccc23)s1 | 23.6 | -9.1 | 30.7 | 1.1 | 0.7 | -21.0
C=CCN(C(C)=O)C1CC(=O)N(c2ccc(OCCC)cc2)C1=O (configuration not stated) | -2.4 | 2.6 | -4.0 | 1 | 1 | 1.4
C=CCNc1ncnc2c1cnn2-c1ccc(Cl)cc1 | x | 21.0 | 2.4 | 0.8 | 1 | x
CC1CCN(C(=O)CCCOc2ccc(Cl)cc2)CC1 | 5.7 | x | x | x | x | -4.2
O=C(NCc1cccs1)c1cc2ccccc2o1 | 14.1 | 18.4 | 56.3* | 0.8 | 0.4 | -12.6
O=C(Nc1nnc(-c2ccc3c(c2)CCCC3)o1)C1COc2ccccc2O1 (configuration not stated) | -9.1 | 9.1 | 3.8 | 0.9 | 1 | 6.7
COc1ccc(NC(=O)C(CCS(C)(=O)=O)N2C(=O)c3ccccc3C2=O)cc1 (configuration not stated) | 19.6 | 45.8 | 4.5 | 0.5 | 1 | -17.3
CCCn1cc(SCC(=O)NCc2ccco2)c2ccccc21 | 9.8 | -79.2 | 51.5* | 1.8 | 0.5 | -7.0
